Screening data as filed in PubChem BioAssay.
The list is not random: actives were taken first. Their share in the collection is about 7.3%.
NPC1 promoter act = activators of NPC1 promoter. Huh7 NPC1 promoter luciferase reporter, 24 h. Potency, µM (series often up to 9.22 µM), for the others: at the highest dose activation, most hits filed as activators. 320,000 tested, 2.4% active. AID 485313; further: % of control where 0% means no effect; nearly all actives have a fitted effect of over 60% in size
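Luminescence from an NPC1 promoter-driven luciferase reporter in stably transfected Huh7 cells was measured after 24 h compound treatment at 37 °C, followed by 10 min ambient incubation with luciferase detection reagent.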
SMN2 splice up = increases expression of the SMN2 splice variant. HEK293 SMN2-luciferase splicing reporter, luminescence, 30-36 h. Potency, µM (doses to about 46.1 µM), without a hit: at the highest dose activity change, positive = activation, actives largely listed as activators. 210,000 tested, 2.8% active. AID 1458; further: % of control where 0% means no effect; nearly all actives have a fitted effect of over 55% in size
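HEK293 cells carry an SMN2 minigene-luciferase reporter in which exon 7 inclusion puts luciferase in frame. Cells were seeded at 2000 cells/well, attached for 10-12 hours, then exposed to compounds for 30-36 hours at 37C before ONE-Glo luminescence.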
Rab9 prom act = Rab9 promoter activation; Huh7 Rab9 promoter-luciferase reporter, luminescence, 24 h; 320,000 tested, 2.8% active; Potency, µM (titrated, usually from 9.22 µM), without a hit: top-dose activation, negative = inhibition, usual class: activators; further: % of control where 0% means no effect; nearly all actives have a fitted effect of over 60% in size
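Luminescence from Amplite-detected luciferase (10 minutes, ambient) reports Rab9 promoter activation. Before that, stable Rab9-luciferase Huh7 cells (1500/well, reduced-serum OP-MEM I plus 10% FBS) were exposed to compound for 24 hours at 37C.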
FLuc counter = inhibits or activates purified firefly luciferase, miR-21 counter-screen; P08659; purified FLuc, Km substrates, luminescence inhibition; Potency, µM (top dose mostly 57.5 µM), inactives show at the top dose activity change, negative = inhibition, actives largely listed as inhibitors; 360,000 tested, 6.9% active; AID 588342;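 further: plate controls were vehicle for no effect and reference inhibitor for full effect; nearly all actives have a fitted effect of over 55% in size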
Target sequence (P08659 whole entry, looked up): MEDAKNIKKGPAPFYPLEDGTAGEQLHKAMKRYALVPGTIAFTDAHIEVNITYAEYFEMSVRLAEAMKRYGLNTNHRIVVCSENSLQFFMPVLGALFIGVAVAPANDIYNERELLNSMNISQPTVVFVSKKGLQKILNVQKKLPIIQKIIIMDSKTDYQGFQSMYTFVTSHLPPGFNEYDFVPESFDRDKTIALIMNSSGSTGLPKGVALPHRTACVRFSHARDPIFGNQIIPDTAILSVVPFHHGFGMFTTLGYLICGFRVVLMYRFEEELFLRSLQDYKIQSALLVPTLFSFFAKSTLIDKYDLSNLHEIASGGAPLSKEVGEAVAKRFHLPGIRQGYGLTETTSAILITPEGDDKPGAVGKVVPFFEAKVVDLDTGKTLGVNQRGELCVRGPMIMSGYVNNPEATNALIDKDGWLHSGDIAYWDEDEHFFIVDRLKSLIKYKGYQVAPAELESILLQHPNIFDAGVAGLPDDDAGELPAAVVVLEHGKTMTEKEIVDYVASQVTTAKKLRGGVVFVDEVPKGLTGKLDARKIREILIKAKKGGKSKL
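Purified P. pyralis luciferase, 10 nM final, with Km-level 10 uM D-luciferin and 10 uM ATP in 50 mM Tris acetate pH 7.5, 10 mM Mg acetate, 0.01% Tween-20, 0.05% BSA; 6-point qHTS titration about 60 µM downward; luminescence read.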
KinaseGlo FLuc = counter-screen: inhibitors of Kinase-Glo firefly luciferase. Potency, µM (doses to about 38.3 µM), for inactives: at the top dose activity change, negative = inhibition, usual class: inhibitors. Q27757. Kinase-Glo luciferase, ATP luminescence, 8 min. 200,000 tested, 0.28% active. AID 1379; further: on the % scale 0 is the no-effect control and ±100 the full control effect; nearly all actives have a fitted effect of over 60% in size
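Recombinant Kinase-Glo luciferase, 10 uM ATP (linear range), luciferin; imidazole pH 7.2 / KCl / MgCl2 / Tween / BSA buffer; 8 min RT; luminescence.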
Starred values were filed as active, the others as inactive; ? = inconclusive; / = no result given; [ ] = dose if it differs, or a comment. The call rests on the fitted dose curve; in most records, active means well fitted curve in the direction sought with a large enough effect; inconclusive means small, poorly fitted or top-dose-only effect, or another doubt; inactive means no such curve, though single readings can be large; an effect the other way counts as inactive or inconclusive. Potency means the concentration at half of the fitted maximal effect.

SMILES	NPC1 promoter act	SMN2 splice up	Rab9 prom act	FLuc counter	KinaseGlo FLuc
O=C(Nc1ccc2c(c1)OCO2)Nc1ccccc1F	0.447µM*	/	0.501µM*	2.39µM*	/
CCOC(=O)c1ccc(NS(=O)(=O)c2ccc3c(c2)CCN3C(=O)CC)cc1	/	-30.4%	/	-17.8%	/
CCn1nnc(NC(=O)c2sc3ccccc3c2Cl)n1	2.24µM*	11.2µM*	?	9.53µM*	-5.3%
Cc1ccc(NC(=O)c2ccc([N+](=O)[O-])cc2Cl)nc1	2.51µM*	5.01µM*	2.82µM*	12µM*	-3.6%
CC(=O)Oc1ccc(C)cc1-n1nc2ccccc2n1	2.82µM*	?	4.47µM*	21.3µM*	?
O=C(Nc1cccc(F)c1)C1CCN(S(=O)(=O)c2cccc3nsnc23)CC1	/	-51.0%	/	-10.1%	/
COc1ccc(/C=N/NC(=O)c2ccccc2O)cc1CN1CCOCC1	-1.5%	/	1.0%	?	/
CCCCC(=O)OCC(=O)c1[nH]c(C)c(C(C)=O)c1C	-0.5%	6.0%	-3.1%	10.7µM*	-0.4%
COC(=O)N1C2(C=CC1(C)C(=O)NCc1ccc(N(C)C)cc1)CCCCC2 (centres undefined)	/	-2.7%	/	/	-3.9%
CCc1cc2c(cc3c(=O)n(CCCC(=O)NCc4cccc(Cl)c4)ncn32)s1	/	4.8%	/	-13.6%	/
Cc1ccccc1-c1noc(CCC(=O)Nc2cccc(C)c2C)n1	/	-2.2%	/	-1.7%	/
O=C(Cn1ncc2c(=O)oc3ccccc3c21)N1CCN(c2ccc(Cl)cc2)CC1	/	3.5%	/	0.6%	/
N#Cc1ccc(-c2cn3c(n2)SCC3)cc1	?	/	?	19µM*	/
Cc1ccc(-c2nn(-c3ccccc3)cc2C=C2C(=O)CC(C)(C)CC2=O)cc1	-2.4%	-16.1%	-1.0%	23.9µM*	1.6%
O=S(=O)(c1ccc2c(c1)OCCO2)N1CCCN(S(=O)(=O)c2c(F)cccc2F)CC1	-0.1%	/	-0.2%	12.2%	/
CCOc1ccc(OCC)c(NS(=O)(=O)c2c(C(=O)N3CCC(C)CC3)c(C)n(C)c2C)c1	/	/	/	-1.7%	/
O=C(N/N=C/c1c[nH]c2ccccc12)c1ccn[nH]1	6.9%	26.6%	?	21.3µM*	-6.5%
Cc1ccc(OCCSc2ncccn2)c(C)c1	0.631µM*	3.16µM*	0.501µM*	2.13µM*	-7.3%
O=C(NNC1=NS(=O)(=O)c2ccccc21)c1ccc([N+](=O)[O-])cc1	?	/	28.1%	1.51µM*	/
Cc1ccc(-c2cc3ncc4c(n3n2)-c2cc(F)ccc2OC4)cc1	/	7.1%	/	-7.6%	/
On1c(-c2ccccc2)nc2ccc(Cl)cc21	?	12.6µM*	?	16.9µM*	-3.9%
CC(=O)Oc1c(Cl)cc(Cl)cc1/C=C/c1ccc2ccccc2n1	15.8%	/	?	-14.0%	/
Cc1ccc2c(COC(=O)C34CC5CC(CC(C5)C3)C4)cc(=O)oc2c1	?	20.7%	3.98µM*	?	-3.0%
C#CCOc1ccccc1/C=N/NC(=O)c1ccccc1OCc1ccccc1	0.0%	/	-1.5%	-7.4%	/
COc1ccc2nc(SCC(=O)c3c(C)[nH]c4ccccc34)nc(C)c2c1	/	-6.9%	/	-6.3%	/
SMILES	NPC1 promoter act	SMN2 splice up	Rab9 prom act	FLuc counter	KinaseGlo FLuc
COc1ccc2nc(SCC(N)=O)[nH]c2c1	0.5%	18.3%	-3.9%	-6.3%	2.1%
COCCCNC(=S)N/N=C/c1ccc(O)cc1O	1.9%	/	-6.0%	?	/
Cc1cccn2c1nc(=S)n2C(=O)c1ccco1	?	?	1.41µM*	0.675µM*	?
CN(C)c1cccc(C(=O)N2CCC(c3c[nH]c4ccccc34)(c3c[nH]c4ccccc34)CC2)c1	/	9.6%	/	-9.0%	/
CCOC(=O)/C(C#N)=C/C=C1/C=CC=CN1C	23.0%	/	?	?	/
CCOc1ncccc1C(=O)OCc1cc(=O)oc2c(C)c(C)ccc12	-2.3%	-5.4%	-5.9%	3.01µM*	-4.7%
O=C(Nc1cnc2ccccc2c1)c1ccco1	1.41µM*	14.1µM*	0.631µM*	7.57µM*	-13.7%
O=C(N/N=C/c1c[nH]c2ccccc12)c1cc(-c2ccc(-c3ccccc3)cc2)n[nH]1	29.8%	24.5%	?	1.35µM*	-0.4%
COc1ccc(OC)c(C=Nc2ccccc2-c2nc3ccccc3[nH]2)c1	?	12.6µM*	?	4.78µM*	-1.1%
COc1ccc(-c2nn(-c3ccccc3)cc2C#N)cc1	?	-1.7%	3.55µM*	5.36µM*	2.3%
O=C(Cc1ccccc1)Nc1ccc(NC(=O)c2ccccc2)nc1	2.82µM*	/	2.24µM*	?	/
COC(=O)c1ccccc1NC(=O)CSc1nc(C)c(Cl)c(C)c1C#N	/	/	/	-5.7%	/
Cc1ccc(NC(=O)c2cc3c(=O)n(Cc4ccco4)ccc3nc2C)cc1C	/	/	/	-8.7%	/
COc1ccc2c(c1)CC(C(=O)Nc1cc(OC)c(OC)c(OC)c1)CO2 (centres undefined)	/	/	/	-7.1%	/
COc1ccc(NC(=O)CCSc2ccc(C)cc2)cc1	-1.1%	-4.6%	-4.6%	3.0%	-0.5%
COc1cccc(/C=N/NC(=S)NC2CC3CC2C2C=CCC32)c1O (centres undefined)	-0.4%	/	-1.8%	5.36µM*	/
O=C(CSc1nnc(-c2ccccc2Cl)o1)N1CCCCC1	?	15.8µM*	?	15.1µM*	-3.0%
COc1ccc(-c2cc(C(=O)NCCc3ccc(S(N)(=O)=O)cc3)c3ccccc3n2)cc1	4.3%	-12.2%	26.0%	7.57µM*	-14.7%
